# High-throughput results as filed in PubChem.
# D1 potentiator – enhances dopamine response at the human D1 receptor; P21728; HEK293 TREx D1 cells, calcium flux, dopamine EC20 potentiation; potentiation, % at 10 µM; 360,000 compounds, 0.036% hits; AID 504651; in the data active means potentiation above about 30%; further: 0% is about no effect
# D1 antagonist – antagonists of human D1 dopamine receptor | P21728 | HEK293 TREx D1 cells, calcium flux, dopamine EC80; hits give low values | activity change, negative = inhibition, % at 10 µM | 360,000 compounds, 3.2% hits | AID 504652; in the data active means activity change below about -30%; further: on the % scale 0 is the no-effect control and ±100 the full control effect
#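 Tetracycline-induced HEK293 T-REx cells with force-coupled D1 receptor were loaded with a no-wash calcium dye. Compound was added after a 10 s baseline and read kinetically for 180 s; EC80 dopamine was then added and calcium flux followed another 180 s.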
# DRD3 agonist – activates the human D3 dopamine receptor; 410,000 compounds, 0.58% hits; AID 652048; max activation, %; D3R DiscoveRx beta-arrestin cells, luminescence, 90 min; P35462; in the data active means max activation above about 30%; further: 0% is about no effect
# Target sequence (P35462 whole entry, looked up): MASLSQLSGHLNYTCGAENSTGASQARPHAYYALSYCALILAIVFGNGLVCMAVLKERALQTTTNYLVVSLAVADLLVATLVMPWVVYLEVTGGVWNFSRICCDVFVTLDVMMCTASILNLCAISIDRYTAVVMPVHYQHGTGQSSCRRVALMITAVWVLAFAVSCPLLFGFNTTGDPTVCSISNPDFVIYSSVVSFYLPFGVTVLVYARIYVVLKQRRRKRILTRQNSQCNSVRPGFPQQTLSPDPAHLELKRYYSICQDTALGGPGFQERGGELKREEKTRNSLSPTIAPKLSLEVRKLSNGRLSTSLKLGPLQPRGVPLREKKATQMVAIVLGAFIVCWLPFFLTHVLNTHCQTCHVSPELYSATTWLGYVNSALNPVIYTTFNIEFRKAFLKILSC
#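 Agonist-mode cell screen: cells plated at 1500/well and incubated overnight at 37 °C, then exposed to library compounds for 90 min at 37 °C. Detection reagent was added for 30–60 min at room temperature, and luminescence was read.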
# D3 antag – D3 dopamine receptor (human) antagonism. 360,000 compounds, 2.5% hits. max response, negative = inhibition, %. D3R cells, DiscoveRx beta-arrestin luminescence, antagonist mode; hits give low values. P35462. AID 652054; in the data active means max response below about -50%; inconclusive means no clear call, values can overlap the other calls; further: on the % scale 0 is the no-effect control and ±100 the full control effect
#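 Cells expressing the human receptor were seeded at 1500 cells/well, incubated overnight at 37 degrees C in 5% CO2, then exposed to library compounds with dopamine controls for 90 minutes at 37 degrees C before luminescent detection.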
# D1 ag – human D1 receptor agonism; HEK293 T-REx D1 cells, calcium flux, agonist mode; activation, % at 2 µM; 360,000 compounds, 1% hits; in the data active means activation above about 30%; further: 0% is about no effect
#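 Inducible HEK293 T-REx D1 cells, force-coupled to calcium signalling, were plated at 4000 cells/well with tetracycline and held overnight at 30 C. After no-wash calcium dye loading, compound-evoked calcium rise over 180 s flagged agonists.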
# * = called active by the depositor; u = inconclusive; x = no result given. A selection: hits, their analogues and other compounds. The true share with any hit is near 6%.
SMILES,D1 potentiator,D1 antagonist,DRD3 agonist,D3 antag,D1 ag
Cc1ccc(Cn2ccnc2SCC(=O)Nc2ccccc2C(F)(F)F)cc1,-7,2,-6,x,6
O=C(CN(Cc1ccccc1)C1=NCCS1)c1ccc(Cl)cc1,4,2,-12,-64*,2
CCC(=O)Nc1sc2c(c1C(=O)Nc1ccc(Br)cc1)CCCCC2,-3,-31*,3,x,4
Cc1ccc(S(=O)(=O)n2nc(-c3ccc(Cl)cc3)nc2NCc2ccc(F)cc2)cc1,2,-48*,-14,x,11
COCC(=O)N1CCN(c2ccc([N+](=O)[O-])cc2)CC1,-11,-32*,-4,-14,4
CC1=C(C(=O)N2CCOCC2)CC(CC(=O)NC2CCCCC2)C(=O)N1Cc1ccc(C(C)(C)C)cc1 (centres undefined),x,x,3,-17,x
O=C(OCc1ccc(C(=O)c2ccccc2)cc1)c1cccc(-c2nnc(-c3ccccc3)o2)c1,1,-19,-6,-19,2
Cc1cn2c(=O)cc(COc3cccc(NC(=O)c4ccccc4Cl)c3)nc2s1,-1,0,-6,x,2
COc1ccc(/C=C2\C(=O)NC(=S)N2C(=O)c2ccc(F)cc2)cc1,-6,11,-1,10,112*
CC1(C)CC(=O)C(N=Nc2ccc(Cl)cc2)=C(O)C1,-3,5,0,-15,2
CCc1ccc(C2C(C(C)=O)=C(C(=O)OC)Nc3nnnn32)cc1 (centres undefined),-5,-24,-5,-57*,0
NNC(=O)C1C(O)CCC2CN3CCc4c([nH]c5ccccc45)C3CC21 (centres undefined),x,x,-14,u,x
CCc1ccc(CN(C(=O)Nc2cccc(Cl)c2)c2ccccn2)cc1,0,-19,-3,x,31*
CC(C)(C)OC(=O)N1CCCN(C(=O)Nc2ccc(C(F)(F)F)cc2)CC1,-4,-31*,-8,8,4
CC1CCN(CCc2nc3cc(NS(=O)(=O)c4ccccc4)ccc3n2C)CC1,0,-13,-4,-75*,4
O=c1c2ccccc2c(/C=N/n2cnnc2)c(O)n1-c1ccccc1F,-9,15,-1,-5,1
O=C(c1cc(F)c(F)cc1Cl)N1CCCc2ccccc21,-1,-11,-2,-17,2
CCOC(=O)C1CCCN(Cc2c(Cl)cccc2Cl)C1 (centres undefined),-7,-36*,-7,-20,2
CC(CN1CCOCC1)OC(=O)c1ccccc1Cl (centres undefined),-8,8,2,7,0
COc1ccc(C(=O)NC2CCN(CC(=O)NCc3ccccc3F)CC2)cc1,-1,23,-8,-2,0
COc1cccc(NC(=O)CN(C)C(C)C(=O)Nc2ccc(S(=O)(=O)N3CCCC3)cc2)c1 (centres undefined),13,-34*,1,2,4
CC(=O)Nc1ccc(NC(=O)c2ncoc2-c2ccco2)cc1,0,9,0,x,-1
COc1cc(/C=C/C(=O)/C=C(O)/C=C/c2ccc(O)c(OC)c2)ccc1O,-2,-16,1,-12,262*
CCOC(=O)[C@@H](CCc1ccccc1)N[C@H](C)C(=O)N1[C@H](C(=O)O)C[C@@H]2CCC[C@@H]21,-4,-19,-20,-54*,1
O=c1cc(N2CCCCC2)nc2n1CCCS2,3,-14,35*,17,1
SMILES,D1 potentiator,D1 antagonist,DRD3 agonist,D3 antag,D1 ag
O=C(OCC(COC(=O)c1cccnc1)(COC(=O)c1cccnc1)COC(=O)c1cccnc1)c1cccnc1,x,x,5,x,x
CC(C)=CC1C=C(C)C(C)C2C(=O)NNC(=O)C12 (centres undefined),-4,7,2,-97*,4
CCNc1cccc2c1C(=O)N(C)C2=O,8,11,5,4,20
CC(OC(=O)c1ccc2ccccc2c1)C(=O)N(C)Cc1ccccc1 (centres undefined),-1,-24,-2,13,3
CCN(CC)c1ccc(NC(=O)CCc2c(C)nc3ncnn3c2C)c(C)c1,1,4,-10,x,0
Cc1ccc(C)c(S(=O)(=O)c2nnn3c2nc(NC(C)C)c2sccc23)c1,-7,-60*,6,x,1
O=C(CCNS(=O)(=O)c1ccc2c(c1)CCN2C(=O)C1CC1)N1CCN(c2ccc(F)cc2)CC1,-6,-37*,-11,x,8
OC(c1ccccc1)(c1ccccc1)C1CCN(CCCOc2ccc3c(c2)CCCC3)CC1,x,x,5,-17,x
Cn1cc(CN2CCCC(CO)(Cc3cccc(Cl)c3)C2)cn1 (centres undefined),-4,5,-9,-24,0
OC(CNCCC(c1ccccc1)c1ccccc1)COc1ccccc1 (centres undefined),-6,-61*,-12,-26,11
O=C(COc1cc(Cl)c(Cl)cc1Cl)Nc1cccc(O)c1,1,-22,2,16,3
O=C(/C=C/c1ccccc1)/C=C/c1ccccc1,-7,9,-1,-58*,6
Cc1ccccc1-c1noc(-c2ccc(O)cc2)n1,4,-41*,21,23,68*
CN(CC(=O)N1CCCc2c1c(=O)oc1ccc(O)cc21)Cc1ccccc1,0,9,-11,-68*,4
COCCCN(C(=O)C(C)Oc1ccc(Br)cc1)c1c(N)n(Cc2ccccc2)c(=O)[nH]c1=O (centres undefined),-1,-15,4,2,4
Cc1cc(=O)n(Cc2c(F)cccc2Cl)c2c1c(C)nn2C,0,-3,10,x,9
CCN(CC)c1ccc(NC(=O)c2ccc(Br)o2)c(C)c1,-9,-1,2,-73*,35*
COC(=O)CN1C(c2ccccc2)=Nc2ccc(Cl)cc2C1c1ccccc1 (centres undefined),-5,-3,-5,-56*,2
Cc1ccc(C)c(C(=O)COC(=O)c2cc([N+](=O)[O-])ccc2NCCO)c1,-3,11,-6,-16,3
Cc1cccc2cc3c(N)c(C(=O)N4CCc5ccccc54)sc3nc12,4,-26,-3,-25,126*
O=C(NCCc1csc2nc(-c3ccccc3F)nn12)c1ccco1,0,-7,6,x,1
CCc1cccc(CC)c1NC(=O)Cn1nnc2sc3c(c2c1=O)CCCC3,-4,-2,-21,x,2
CN(C1CCCCC1)S(=O)(=O)c1ccc(=S)[nH]c1,-3,-8,-4,12,3
Fc1ccc([C@@H]2CCNC[C@H]2COc2ccc3c(c2)OCO3)cc1,0,-37*,15,24,59*
CC(=O)c1ccc(-n2c(-c3cc(-c4ccco4)[nH]n3)n[nH]c2=S)cc1,-2,-2,-10,-84*,0
